A word on the AC50: it is the midpoint of the concentration-response curve, whichever way the signal moves.

Holding throughout (details): mRNA level, 48 h; actives raise or lower the signal
Read-out in assay [1]: Fatty Acid-Binding Protein 1 (FABP1), FABP1 (gene 2168)
Briefly: LTEA_HepaRG_FABP1: Life Technologies and Expression Analysis (LTEA) Assay for Fatty Acid-Binding Protein 1 (FABP1) using HepaRG (AID 2283494). A digest of the protocol:
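HepaRG, 48 h post-plating switched to serum-free induction medium, then dosed 48 h (duplicate, 8 pts, ≤100 uM, 0.5% DMSO). RNA → Fluidigm TaqMan qRT-PCR, FABP1 normed to ACTB/GAPDH/POLR2A. Bidirectional curve fit vs DMSO.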

Read-out in assay [2]: Glutathione S-Transferase (GSTA2), GSTA2 (gene 2939)
Briefly: LTEA_HepaRG_GSTA2: Life Technologies and Expression Analysis (LTEA) Assay for Glutathione S-Transferase (GSTA2) using HepaRG (AID 2283497). The gist of the method:
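HepaRG, 48 h dosing, 8-pt half-log CRC from 100 uM, 0.5% DMSO vehicle, n=2; RNA → Fluidigm TaqMan qRT-PCR; GSTA2 vs ACTB/GAPDH/POLR2A; gain/loss fit vs DMSO.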

Read-out in assay [3]: Glutamate-cysteine ligase catalytic (GCLC), GCLC (gene 2729)
Briefly: LTEA_HepaRG_GCLC: Life Technologies and Expression Analysis (LTEA) Assay for Glutamate-cysteine ligase catalytic (GCLC) using HepaRG (AID 2283498). A digest of the protocol:
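Read-out is GCLC transcript level by Fluidigm-based TaqMan qRT-PCR, normalized to three housekeeping genes and fitted in both directions relative to 0.5% DMSO. Human HepaRG cells received chemicals for 48 h, up to 100 uM.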

Read-out in assay [4]: Glutamate-cysteine ligase regulatory (GCLM), GCLM (gene 2730)
The assay is described as follows: LTEA_HepaRG_GCLM: Life Technologies and Expression Analysis (LTEA) Assay for Glutamate-cysteine ligase regulatory (GCLM) using HepaRG (AID 2283500). The gist of the method:
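Cells were plated, cultured 48 h, switched to serum-free induction medium, then dosed in duplicate for 48 h at eight half-log concentrations up to 100 uM. RNA was then profiled by qRT-PCR; gain or loss versus DMSO was fitted.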

Read-out in assay [5]: Glutathione S-transferase M3 (GSTM3), GSTM3 (gene 2947)
Briefly: LTEA_HepaRG_GSTM3: Life Technologies and Expression Analysis (LTEA) Assay for Glutathione S-transferase M3 (GSTM3) using HepaRG (AID 2283501). The gist of the method:
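Expression of GSTM3 is determined by qRT-PCR in human liver HepaRG cells treated 48 h with an 8-point half-log range from 100 uM in 0.5% DMSO.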

Read-out in assay [6]: Heat shock 70 kDa protein 1 (HSPA1A), gene 3303
The assay is described as follows: LTEA_HepaRG_HSPA1A: Life Technologies and Expression Analysis (LTEA) Assay for Heat shock 70 kDa protein 1 (HSPA1A) using HepaRG (AID 2283502). The gist of the method: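 Readout is HSPA1A transcript level by microfluidic qRT-PCR, normalized to three housekeeping genes and analysed for gain or loss of signal relative to 0.5% DMSO. Human HepaRG cultures received test chemicals for 48 h at up to 100 uM.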

Read-out in assay [7]: Cytochrome P450 3A7 (Homo sapiens) (UniProt P24462)
Briefly: LTEA_HepaRG_CYP3A7: Life Technologies and Expression Analysis (LTEA) Assay for CYP3A7 using HepaRG (AID 2283492). A digest of the protocol:
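qRT-PCR of CYP3A7 in HepaRG lysates after 48 h treatment; concentration-response (8 points, max 100 uM) analysed bidirectionally relative to 0.5% DMSO controls.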

Read-out in the next assay: CYP3A5 (gene 1577)
Briefly: LTEA_HepaRG_CYP3A5: Life Technologies and Expression Analysis (LTEA) Assay for CYP3A5 using HepaRG (AID 2283493). The gist of the method: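 HepaRG plated 48 h, switched to serum-free induction medium, chemicals added 48 h (max 100 uM, half-log, 0.5% DMSO). RNA isolated; CYP3A5 by TaqMan qRT-PCR. Gain/loss vs DMSO.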

Read-out in assay [8]: Cytochrome P450 4A22 (Homo sapiens) (UniProt Q5TCH4)
Briefly: LTEA_HepaRG_CYP4A22: Life Technologies and Expression Analysis (LTEA) Assay for Cytochrome P450 4A22 (CYP4A22) using HepaRG (AID 2283495). The gist of the method: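 Concentration-response (8 points, max 100 uM, 0.5% DMSO) in human HepaRG liver cells after 48 h exposure. CYP4A22 mRNA by TaqMan qRT-PCR with housekeeping-gene normalization.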

Read-out in assay [9]: Cytochrome P450 7A1 (Homo sapiens) (UniProt P22680)
The assay is described as follows: LTEA_HepaRG_CYP7A1: Life Technologies and Expression Analysis (LTEA) Assay for Cytochrome P450 7A1 (CYP7A1) using HepaRG (AID 2283496). The gist of the method: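 HepaRG cells plated 48 h, then switched to serum-free induction medium and exposed in duplicate for 48 h to 8-point half-log series from 100 uM in 0.5% DMSO. CYP7A1 mRNA by qRT-PCR (TaqMan), normalized to ACTB/GAPDH/POLR2A; bidirectional fit versus DMSO.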

Active and inactive are the calls of the source. How the source made its calls: active means hit-call score of the fitted dose curve at least 0.9, where 1 is the maximum; inactive means score below 0.9.

Sequence of Cytochrome P450 3A7 (Homo sapiens) (P24462 whole entry, looked up): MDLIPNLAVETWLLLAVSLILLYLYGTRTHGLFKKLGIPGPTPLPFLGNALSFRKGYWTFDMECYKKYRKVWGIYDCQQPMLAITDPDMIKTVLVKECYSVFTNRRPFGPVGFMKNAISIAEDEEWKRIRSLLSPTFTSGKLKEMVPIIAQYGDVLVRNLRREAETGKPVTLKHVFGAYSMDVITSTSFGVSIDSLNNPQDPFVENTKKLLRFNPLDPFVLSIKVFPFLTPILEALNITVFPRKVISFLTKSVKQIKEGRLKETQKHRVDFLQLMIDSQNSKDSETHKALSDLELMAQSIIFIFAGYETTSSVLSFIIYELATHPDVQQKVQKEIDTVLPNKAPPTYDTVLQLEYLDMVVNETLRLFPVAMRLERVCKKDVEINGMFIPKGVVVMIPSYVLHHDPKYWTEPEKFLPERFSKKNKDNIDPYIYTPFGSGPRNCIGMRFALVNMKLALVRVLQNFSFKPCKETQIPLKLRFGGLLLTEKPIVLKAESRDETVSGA

Regarding `CS(=O)(=O)c1ccc([C@@H](CC2CCCC2)C(=O)Nc2cnccn2)cc1Cl`, the AC50 was 63.4 µM (active) in assay [1], 73.7 µM (active) in assay [2] and 50 µM (active) in [4]. The call in [3], in assay [5] and in assay [6] was inactive.
In the case of `CN(C)CCOC(c1ccccc1)c1ccccc1`, the call in assay [1], in [2], in assay [3], in assay [4], in [5] and in [6] was inactive.
With `CN(Cc1cnc2nc(N)nc(N)c2n1)c1ccc(C(=O)N[C@@H](CCC(=O)O)C(=O)O)cc1`, the compound was called inactive in assay [7], in [8], in assay [3], in assay [4] and in assay [5]. Moreover, the AC50 with CYP3A5 (gene 1577) was 0.0985 µM (active); in assay [1], 0.322 µM (active); in [9] it was 0.233 µM (active); in assay [2], 0.264 µM (active).
On to `O=C(c1ccccc1)c1ccccc1`, for which the AC50 in assay [1] is 0.851 µM (active). Also, the call in assay [2], in [3], in assay [4], in [5] and in assay [6] was inactive.
Consider `CC(=O)Nc1ccc(O)cc1`, for which the outcome (in assay [7]; with CYP3A5 (gene 1577); in assay [1]; in [8]; in assay [9]; in assay [2]) was inactive. Further, the result in assay [3], in [4], in assay [5] and in [6] was inactive.
On to `CCCCC=O`, for which the outcome (in [7]; in the assay with CYP3A5 (gene 1577); in assay [1]; in [8]; in assay [9]; in assay [2]) was inactive. Also, the compound was classed as inactive in [3], in [4], in assay [5] and in assay [6].
On to `Cc1[nH]nc2c1N=C(c1ccccc1Cl)c1cc([N+](=O)[O-])ccc1N2`, for which the AC50 in assay [7] is 2.83 µM (active); with CYP3A5 (gene 1577), 13.4 µM (active); in assay [1], 8.85 µM (active); in assay [8] it was 8.32 µM (active); in assay [9], 27 µM (active); in assay [2], 17.2 µM (active). Besides, the AC50 is 2.83 µM (active) in assay [3] and 50 µM (active) in [5]. The outcome in assay [4] and in [6] was inactive.
Regarding `O=C(CCCN1CCC(O)(c2ccc(Cl)cc2)CC1)c1ccc(F)cc1`, the half-maximal activity concentration (AC50) is 75.8 µM (active) in assay [7]; 93.2 µM (active) in assay [1]; 64 µM (active) in assay [8]; 82 µM (active) in assay [9]; 78 µM (active) in assay [2]; 77.1 µM (active) in assay [3]. For the same compound, the AC50 is 71.9 µM (active) in assay [4] and 74.3 µM (active) in [6]. Also, the call (with CYP3A5 (gene 1577); in assay [5]) was inactive.
On to `O=C1NS(=O)(=O)c2ccccc21`, for which the call (in [7]; with CYP3A5 (gene 1577); in assay [1]; in assay [8]; in assay [9]; in [2]) was inactive. Also, the call in assay [3], in assay [4], in [5] and in [6] was inactive.
In the case of `N=C(N)c1ccc(OCCCCCOc2ccc(C(=N)N)cc2)cc1`, the AC50 in assay [1] was 4.05 µM (active); in assay [8], 3.87 µM (active); in [9] it was 6.66 µM (active); in assay [2], 7.03 µM (active); in assay [3] it was 27.9 µM (active); in assay [5] it was 5.05 µM (active). In assay [6], the AC50 was 26.5 µM (active). For the same compound, the call in [4] was inactive.
As to `CCCCCCCCCCCCCCC`, the AC50 in assay [7] is 14.9 µM (active). Besides, the outcome (with CYP3A5 (gene 1577); in [1]; in assay [8]; in assay [9]; in [2]; in [3]) was inactive. Moreover, the call in assay [4], in assay [5] and in assay [6] was inactive.
With `CCCCC(CC)C(=O)O` (configuration not stated), the call (in assay [7]; with CYP3A5 (gene 1577); in assay [1]; in assay [8]; in assay [9]; in assay [2]) was inactive. Moreover, the compound was classed as inactive in assay [3], in assay [4], in assay [5] and in [6].
As to `CCCCCCCCCCCCOS(=O)(=O)O`, the call (with CYP3A5 (gene 1577); in assay [3]; in assay [4]; in [5]) was inactive. Besides, the values for the AC50 in [1] and in [6] were 87.6 µM (active) and 50 µM (active), respectively.
Take `CCCCc1oc2ccccc2c1C(=O)c1cc(I)c(OCCN(CC)CC)c(I)c1`: the AC50 in assay [1] is 69.9 µM (active); in assay [2], 59 µM (active); in assay [3], 67.4 µM (active); in assay [4] it was 61.8 µM (active); in [5], 37.8 µM (active); in [6], 60 µM (active).
Turning to `CCC(C)c1ccccc1O` (configuration not stated), the call (in assay [7]; in the assay with CYP3A5 (gene 1577); in assay [1]; in assay [8]; in assay [9]; in assay [2]) was inactive. The compound was called inactive in assay [3], in [4], in assay [5] and in assay [6].
`OCC(CO)(CBr)CBr`: the compound was called inactive (in [7]; with CYP3A5 (gene 1577); in assay [1]; in assay [8]; in assay [9]; in assay [2]). Further, the compound was called inactive in [3], in [4], in [5] and in assay [6].

Values taken from PubChem BioAssay (EPA / NIEHS).
